Measurements from the supplement of paper PMC10681739.

The sequences below were run against RUNX1 (UniProt Q01196) (assay: RUNX1 binding intensity (PBM fluorescence), RUNX1 alone (arbitrary fluorescence units); higher = stronger binding). Conditions: RUNX1 concentration 2 nM; ETS1 concentration 0 nM.
Description: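 Cooperative gcPBM on 36-bp genomic probes with neighbouring ETS1 and RUNX1 sites. Recombinant human RUNX1 (2 nM) was incubated alone or with ETS1 (25 nM) and detected with anti-RUNX1 antibody plus Alexa488 secondary. Values are medians over 4 replicate spots; the RUNX1+ETS1 data were normalised to the RUNX1-only data. The probes sit in constant array flanks that are not printed.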
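Wherever RUNX1 binding intensity (PBM fluorescence), RUNX1 alone is given: Full-length recombinant human RUNX1 bound to double-stranded 36-bp genomic probes on a high-density microarray, scored as Alexa488 fluorescence per spot via anti-RUNX1 antibody, median of four replicate spots.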

Sequence of RUNX1 (Q01196 whole entry): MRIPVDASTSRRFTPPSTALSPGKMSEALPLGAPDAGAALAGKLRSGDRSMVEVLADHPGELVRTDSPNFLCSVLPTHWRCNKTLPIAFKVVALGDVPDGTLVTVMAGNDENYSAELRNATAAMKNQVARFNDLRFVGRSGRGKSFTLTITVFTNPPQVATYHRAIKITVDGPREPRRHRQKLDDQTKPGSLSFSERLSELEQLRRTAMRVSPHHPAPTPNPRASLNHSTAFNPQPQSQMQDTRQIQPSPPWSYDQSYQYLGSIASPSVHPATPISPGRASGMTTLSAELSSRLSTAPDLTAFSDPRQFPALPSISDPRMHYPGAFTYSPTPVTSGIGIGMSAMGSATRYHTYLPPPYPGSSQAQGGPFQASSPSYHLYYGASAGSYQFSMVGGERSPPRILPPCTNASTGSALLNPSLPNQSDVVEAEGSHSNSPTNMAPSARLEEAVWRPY

First: GAAGCAGACAGGAAGTGGGTCTGAGCGGTGGAGGGA
Second: GATGGTGTCTTTTGGGGATGTGGGTTTGGGGGATGG
The RUNX1 binding intensity of the first is lower: 690 for the first, 835 for the second.

Compared with AAAAGGCACCAGGAAATGACAGCACCGCAGCACGCC, GACATGCTCCGGAAGCTTGAGGTTTTAACGTTAAGG is higher in RUNX1 binding intensity: 717 for the first, 734 for the second.

Going from CTTCTGGCGGAAGCGGCACAAGCCGCAGTACAGCGC to TAAAACACCAGGAAACTCTGTGGTGAGTGGGAGGTG, the RUNX1 binding intensity rises from 738 to 1060.

First: TCCTCCATGCAGGAAAACCTCTGTGGTCTGGGAGCT
Second: ACTTACTTCCCGACGTCACAGCCACCGAAACCACAG
The RUNX1 binding intensity of the first is lower: 867 for the first, 1410 for the second.

Going from AGGGCTGAAACAGGATGTGGTGAGTGAGGTAGGGTG to CAGAGAAACAGGAAGAACAGTGGTTTCAACTGAAAT, the RUNX1 binding intensity falls from 816 to 783.

Going from TATTCAGGCTTCCGGGTGATGTTTGTGGCCACCCGG to GCTGAGGCCGGAAGAGGGTGGGGCCGCGGTGGCTAG, the RUNX1 binding intensity rises from 671 to 756.

Compared with GGGAGGCCCCATCCTGTGTGGCTGTGGCTTTTGCCT, CACTTCCCGTGGGAGGATCTTGGGCTGCGGCTAGGG is higher in RUNX1 binding intensity: 653 for the first, 803 for the second.

First: CTCACCCCTGGAGGATGTGGGTTTCCAGGCTGACAG
Second: GCCTGTGGAGTTGCAGGATGTGGTTGGCGAAAAGAA
The RUNX1 binding intensity of the first is lower: 849 for the first, 905 for the second.

Going from TGAAACCCAGCAGGATGTGGGTTAACGGCAGGGGAG to TCTTCAGGCGTCTTTCCGGTGGTGGTCGTTTTTGCT, the RUNX1 binding intensity rises from 733 to 905.

Sequence TTCTGTAGCTTAGGATGTGGGTTTCTTTGTTTCTGA has an RUNX1 binding intensity of 926.

The sequences below were run against T1, ETS1 (UniProt P14921) (assay: ETS1 binding intensity (PBM fluorescence) in presence of RUNX1, normalised to ETS1-only experiment (arbitrary fluorescence units); higher = stronger binding). Conditions: ETS1 concentration 1 nM; RUNX1 concentration 25 nM.
T1 sequence: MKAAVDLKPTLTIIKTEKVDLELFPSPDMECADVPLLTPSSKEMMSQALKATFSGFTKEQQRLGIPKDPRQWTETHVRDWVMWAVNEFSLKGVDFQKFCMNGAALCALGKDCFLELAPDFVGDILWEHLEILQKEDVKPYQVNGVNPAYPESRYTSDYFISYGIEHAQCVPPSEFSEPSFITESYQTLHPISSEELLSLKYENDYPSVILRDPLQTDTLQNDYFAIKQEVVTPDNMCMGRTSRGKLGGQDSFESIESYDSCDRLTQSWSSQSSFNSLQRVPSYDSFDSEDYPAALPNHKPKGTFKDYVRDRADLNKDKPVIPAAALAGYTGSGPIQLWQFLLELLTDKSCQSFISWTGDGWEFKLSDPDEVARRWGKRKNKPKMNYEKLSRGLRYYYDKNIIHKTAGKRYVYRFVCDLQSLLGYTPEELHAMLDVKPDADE

First: TGCTTTTCAGGTGCAGGAAGTGGTTTGCCTTTGCCC
Second: TCTGGGGGAGGGGAAGGATGTGGTTTGCAGAGCGGA
The ETS1 binding intensity of the first is higher: 11000 for the first, 5630 for the second.

Compared with AGAGCGAGGAGGACTTCCTGCGGCAGGTCGGCGTGA, TCTCTACTTCCCATTATTTCTGTGGTTAATTTCACC is higher in ETS1 binding intensity: 622 for the first, 986 for the second.

Compared with GTGAGCCTGTAAAGGAAATTGAGGTTATGTGGCTCA, GCCCCCGGCTGGGCAGGATGTGGTGGCAGCTGCAGG is higher in ETS1 binding intensity: 1770 for the first, 5380 for the second.

Compared with AGCACTTCCGTTTGGGCAGGGCTGCGGGCCGGAGGG, TTTGTGCCCCAACTTCCTCTGTGGCTTTTGGGTGGG is higher in ETS1 binding intensity: 831 for the first, 969 for the second.

Going from CTGGGGAGGAAGCCTGAGGTGTGTGGTTTTGTTAAC to GTAGCTCCTCCCACTTCCCGTGGTTTTCGGTTGAAC, the ETS1 binding intensity rises from 811 to 916.

Going from CGGCTGGCAGGAAGTGGCCACTTGAACCGCAGATGC to GGGACGGGGAGGGCAGGATGTGGTCGCTCTTCCCTC, the ETS1 binding intensity falls from 23300 to 9330.

Going from TTTAGACACCGCTTCCTGCCACAAGCCCAAGACTTA to CCCGCTGTCACTTCCTGCTTCCCTCCCGCACACGTG, the ETS1 binding intensity rises from 839 to 2310.

Going from GTGGCGGGGCGGAAGTTCACATGTGTGGTATGTAGA to GGCGGATGGGGAGAAGAGAGTGGCTGTGGTCTCTGG, the ETS1 binding intensity falls from 5000 to 491.

First: CCCGCGACACAAGGCGGATGTGGTACCCTCACTTGT
Second: GCAGAAACAGGAAGAGACAGGGCTGACCGCAGCAGG
The ETS1 binding intensity of the first is lower: 5070 for the first, 6300 for the second.

First: GAAGCAGACAGGAAGTGGGTCTGAGCGGTGGAGGGA
Second: GATGGTGTCTTTTGGGGATGTGGGTTTGGGGGATGG
The ETS1 binding intensity of the first is higher: 8610 for the first, 1610 for the second.

Compared with AAAAGGCACCAGGAAATGACAGCACCGCAGCACGCC, GACATGCTCCGGAAGCTTGAGGTTTTAACGTTAAGG is higher in ETS1 binding intensity: 2020 for the first, 5030 for the second.

Going from CTTCTGGCGGAAGCGGCACAAGCCGCAGTACAGCGC to TAAAACACCAGGAAACTCTGTGGTGAGTGGGAGGTG, the ETS1 binding intensity falls from 2370 to 1220.

First: TCCTCCATGCAGGAAAACCTCTGTGGTCTGGGAGCT
Second: ACTTACTTCCCGACGTCACAGCCACCGAAACCACAG
The ETS1 binding intensity of the first is higher: 1230 for the first, 464 for the second.

Compared with AGGGCTGAAACAGGATGTGGTGAGTGAGGTAGGGTG, CAGAGAAACAGGAAGAACAGTGGTTTCAACTGAAAT is lower in ETS1 binding intensity: 16600 for the first, 1310 for the second.

Compared with TATTCAGGCTTCCGGGTGATGTTTGTGGCCACCCGG, GCTGAGGCCGGAAGAGGGTGGGGCCGCGGTGGCTAG is lower in ETS1 binding intensity: 5020 for the first, 3070 for the second.

Going from GGGAGGCCCCATCCTGTGTGGCTGTGGCTTTTGCCT to CACTTCCCGTGGGAGGATCTTGGGCTGCGGCTAGGG, the ETS1 binding intensity rises from 451 to 802.

Going from CTCACCCCTGGAGGATGTGGGTTTCCAGGCTGACAG to GCCTGTGGAGTTGCAGGATGTGGTTGGCGAAAAGAA, the ETS1 binding intensity rises from 2130 to 7880.

Compared with TGAAACCCAGCAGGATGTGGGTTAACGGCAGGGGAG, TCTTCAGGCGTCTTTCCGGTGGTGGTCGTTTTTGCT is lower in ETS1 binding intensity: 6440 for the first, 1330 for the second.

TTCTGTAGCTTAGGATGTGGGTTTCTTTGTTTCTGA gave an ETS1 binding intensity of 1020.
